Most compounds without a hit are left out; they make up all but 21% or so of the library.
TDP1 cell CPT – DT40-hTDP1 cell growth loss with CPT; chicken DT40 Tdp1-/-;hTDP1 cells + 20 nM CPT, ATP luminescence, 48 h; Potency, µM (doses to about 46.2 µM), for the others: at the highest dose activity change, negative = growth inhibition, actives largely listed as inhibitors; hit rate 12% among 420,000; note: potency is the fitted concentration of half-maximal effect; % is set by controls: 0 for no effect and ±100 for the full control effect; nearly all actives have a fitted effect of over 55% in size
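Chicken DT40 Tdp1-/- cells complemented with human TDP1, 400 cells/well, exposed to compounds plus 20 nM camptothecin for at least 48 h at 37 C; viability read as ATP content by CellTiter-Glo luminescence.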
DRD3 agonist – D3 dopamine receptor (human) agonism; P35462; D3R DiscoveRx beta-arrestin cells, luminescence, 90 min; max activation, %; hit rate 0.58% among 410,000; in the data active = max activation above about 30%; note: 0% is about no effect
Target sequence (P35462 whole entry, looked up): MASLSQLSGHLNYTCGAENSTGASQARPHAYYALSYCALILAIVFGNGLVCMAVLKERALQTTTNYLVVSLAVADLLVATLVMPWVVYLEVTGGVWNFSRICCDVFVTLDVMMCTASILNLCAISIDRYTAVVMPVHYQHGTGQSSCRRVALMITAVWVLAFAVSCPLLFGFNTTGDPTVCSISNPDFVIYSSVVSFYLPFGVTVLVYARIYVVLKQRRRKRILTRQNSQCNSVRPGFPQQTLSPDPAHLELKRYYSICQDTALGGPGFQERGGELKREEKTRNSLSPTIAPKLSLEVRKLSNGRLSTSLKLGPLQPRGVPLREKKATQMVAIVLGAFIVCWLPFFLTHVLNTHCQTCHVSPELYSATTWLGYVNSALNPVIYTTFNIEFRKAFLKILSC
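Cells at 1500/well, incubated overnight, then treated with pinned compounds (dopamine as control) for 90 min at 37 degrees C. DiscoveRx reagent added for 30 - 60 minutes at room temperature; luminescence read.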
D3 antag – blocks the human D3 dopamine receptor; P35462; D3R cells, DiscoveRx beta-arrestin luminescence, antagonist mode; stronger effect = lower value; max response, negative = inhibition, %; hit rate 2.5% among 360,000; in the data active = max response below about -50%; inconclusive = no clear call, values can overlap the other calls; note: % is set by controls: 0 for no effect and ±100 for the full control effect
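Cells expressing the human receptor were seeded at 1500 cells/well, incubated overnight at 37 degrees C in 5% CO2, then exposed to library compounds with dopamine controls for 90 minutes at 37 degrees C before luminescent detection.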
IL-1B inflam inh – blocks inflammasome-driven IL-1 beta release; hit rate 4.7% among 360,000; activity change, % at 57.5 µM; THP-1 LPS/ATP IL-1B secretion, AlphaLISA, 16 h; stronger effect = lower value; AID 743279; in the data active = activity change below about -50%; inconclusive = mostly about -30% to -49%; note: % is set by controls: 0 for no effect and ±100 for the full control effect
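THP-1 cells pretreated 1 hr with compounds (up to 57.5 uM final), then stimulated with LPS (250 ng/mL final) plus ATP (1.25 mM final); secreted IL-1B measured by AlphaLISA after 16 hr, decreased signal indicating inhibition.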
ClpP mod – qHTS Assay for Activators of ClpP; ATP-dependent Clp protease proteolytic subunit (Bacillus subtilis (strain 168)), P80244; purified B. subtilis ClpP, FRET peptide cleavage, 20 min; Potency, µM (doses to about 57.5 µM), without a hit: top-dose activity change, negative = active; hit rate 1.9% among 340,000; AID 651965, 2013; active = well fitted falling curve with a large enough effect; inconclusive = small, poorly fitted or top-dose-only effect; inactive = no such curve, though single readings can be large or run the other way; note: potency is the fitted concentration of half-maximal effect; the source files actives as falling curves though it sought activators and does not explain the sign; nearly all actives have a fitted effect of over 65% in size
Target sequence (P80244 whole entry, looked up): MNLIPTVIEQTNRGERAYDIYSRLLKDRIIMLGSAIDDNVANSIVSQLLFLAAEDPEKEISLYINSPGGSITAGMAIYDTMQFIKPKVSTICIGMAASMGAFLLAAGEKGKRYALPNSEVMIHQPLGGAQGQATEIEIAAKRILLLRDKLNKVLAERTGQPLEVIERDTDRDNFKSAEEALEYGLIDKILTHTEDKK
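FRET quenching reversal measured ClpP activation: 10 microg/mL B. subtilis ClpP at pH 8 with the FRET-FV decapeptide, read at 430 nm after 320 nm excitation. The 20-min minus 0-min signal was scaled between DMSO/no-enzyme wells and ADEP (5.8 microM final).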
DT40 TDP1 no CPT – qHTS for Inhibitors of human tyrosyl-DNA phosphodiesterase 1 (TDP1): qHTS in cells in absence of CPT; DT40 Tdp1-/- hTDP1 cells, no CPT, ATP luminescence, 48 h; Potency, µM (doses to about 46.2 µM), inactives show at the highest dose activity change, negative = growth inhibition, hits mostly inhibitors; hit rate 15% among 420,000; AID 686978, 2013; note: potency is the fitted concentration of half-maximal effect; % is set by controls: 0 for no effect and ±100 for the full control effect; nearly all actives have a fitted effect of over 55% in size
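Growth kinetics read by CellTiter-Glo luminescence after ≥48 hr at 37 °C. Cells: DT40 Tdp1-/- stably carrying human TDP1, 400 per well, compound exposure in the absence of CPT (DMSO vehicle).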
The depositor's hits bear a star; i = inactive; ? = inconclusive; nt = no result given; [ ] = another dose, or the depositor's remark. Unless noted, calls come from the whole dose curve; as a rule, active = well fitted inhibition curve with a large enough effect; inconclusive = small, poorly fitted or top-dose-only effect; inactive = flat fitted curve, though single readings scatter.

SMILES | TDP1 cell CPT | DRD3 agonist | D3 antag | IL-1B inflam inh | ClpP mod | DT40 TDP1 no CPT
CSc1ccc(/C=C/C(=O)OCC(=O)NC2CCS(=O)(=O)C2)cc1 (centres undefined) | -27% | 6 | 2 | -19 | 3% | ?
CC1(C)CC(=O)c2cc(C(=O)NCCc3ccccc3)c(=O)[nH]c2C1 | -23% | nt | nt | nt | -18% | -27%
CCn1nnc(-c2ccc(N)cc2)n1 | -7% | -5 | 4 | 34 | nt | -7%
Cc1nc2cc(-c3cccc(F)c3)nn2c(C)c1CCC(=O)NCCc1ccccc1 | 26µM* | 4 | nt | nt | -19% | ?
C=C(C)C1Cc2c(ccc(C(=O)O)c2O)O1 (centres undefined) | 10% | nt | nt | nt | nt | 5%
Cc1nc(C)c(-c2ccc(SCC(=O)Nc3cccc(F)c3)nn2)s1 | 16µM* | 9 | 36 | i | -1% | 23µM*
Cc1nn(C(=O)Cn2ccc([N+](=O)[O-])n2)c(C)c1Br | -3% | 7 | 8 | -14 | -1% | 0%
Cc1ccc(NC(=O)COc2ccccc2C#N)cc1S(=O)(=O)N1CCCCCC1 | ? | -10 | 34 | -2 | -1% | ?
Cc1cc(-c2nn(-c3ccccc3F)cc2CN2CCN(c3ccccn3)CC2)c(C)s1 | 13µM* | -19 | -79* | ? | nt | 12µM*
CCS(=O)(=O)c1ncc(N(Cc2ccccc2)Cc2ccco2)c(C(=O)Nc2ccccc2C)n1 | -18% | 1 | nt | nt | -4% | -23%
CCC(CC)NC(=O)Cc1ccc(F)cc1 | 8% | 10 | 15 | 9 | 0% | 14%
COc1ccc(-c2oc3c(c2C(=O)OCCO)C(OCCO)CCC3)cc1 (centres undefined) | ? | -1 | ? | 17 | 5% | ?
COc1ccc(-c2c3c(=O)n(C)c(=O)n(C)c3cn2-c2ccccc2)cc1 | 26µM* | 11 | -25 | 14 | -18% | 13µM*
COc1ccc(CNC(=O)Cc2coc3ccc(C)cc23)cc1 | -5% | -8 | nt | nt | -4% | -20%
Cn1c(=O)c2c(-c3ccccc3)n(-n3cnnc3)cc2n(C)c1=O | 26µM* | -4 | 0 | -17 | 0% | ?
CC(O)(COc1ccccc1)c1ccc2c(c1)CN(Cc1ccc3nsnc3c1)CCO2 (centres undefined) | -2%[9.04 µM] | nt | nt | nt | nt | -26%
Cc1ccccc1C(=O)N1CC/C(=N\OS(=O)(=O)O)c2ccc(Cl)cc21 | -24% | 6 | nt | nt | nt | -3%
COc1ccc(CN2CCCC(c3nc(-c4ccncc4)ncc3-c3ccccc3C)C2)c(OC)c1 (centres undefined) | 2.6µM* | nt | nt | nt | nt | ?
Cc1ccc2[nH]c(=O)c(CN(C(=O)c3cccc(Cl)c3)C(C)(C)C)cc2c1 | -27% | 0 | nt | nt | -14% | ?
Cc1cc(SCC(=O)Nc2ccc(O)cc2)n2nc(C)c(-c3ccccc3)c2n1 | ? | 7 | 11 | -80* | nt | ?
O=C(Nc1cccc2c(=O)cc(-c3nn[nH]n3)oc12)c1ccc(OCCCCc2ccccc2)cc1 | 9% | -10 | nt | nt | nt | -14%
CCCNC(=O)c1cc(C2CCCCN2C(=O)c2ccc3ccccc3c2)on1 (centres undefined) | ? | -6 | 9 | 1 | 0% | ?
COc1ccccc1C(=O)Nc1cc2c(cc1N1CCCC1)n(C)c(=O)c(=O)n2C | -1% | 7 | nt | nt | ? | ?
Cc1cc(C)c(NC(=O)c2ccc(CN3CCc4ccccc4C3)cc2)c(C)c1 | 16µM* | -11 | -53* | -17 | -23% | 12µM*
CCC(C)NC(=O)c1cn(CC)c2cc(N3CCN(C(=O)c4ccco4)CC3)c(F)cc2c1=O (centres undefined) | 16µM* | 3 | 40 | 0 | 4% | 13µM*
SMILES | TDP1 cell CPT | DRD3 agonist | D3 antag | IL-1B inflam inh | ClpP mod | DT40 TDP1 no CPT
N=c1ccn(Cc2cccc(F)c2)cc1 | ? | 7 | 14 | 15 | 0% | 18µM*
Cc1ccc(CN2CCC(CNC(=O)c3cnn(-c4ccccc4)c3C3CCN(C(=O)OC(C)(C)C)CC3)CC2)cc1 | 15µM* | 3 | nt | nt | -3% | 15µM*
COc1ccccc1/C=C/c1nc(C#N)c(N2CCCCC2)o1 | -72% | -3 | nt | nt | 5% | 16µM*
CC(=O)N1c2ccc(S(=O)(=O)NCCc3cccc(C)c3)cc2CC1C (centres undefined) | 15µM* | 4 | nt | nt | -1% | 15µM*
O=C(N=C1SC2CS(=O)(=O)CC2N1c1ccc(F)cc1)C1CC1 (centres undefined) | 6% | -2 | -4 | 20 | -1% | 5%
C#CCNC(=O)c1ccc2sc([C@H]3C[C@H](O)[C@@H](CO)O3)nc2c1 | -8% | 1 | 10 | 107 | 0% | -9%
COc1ccc(C(C)(O)c2nc(-c3ccccc3)cs2)cc1 (centres undefined) | 18µM* | 3 | 12 | 37 | 0% | 13µM*
FC(F)(F)c1cnc2c(c1)[nH]c(=S)n2-c1ccc(Cl)cc1 | 21µM* | -6 | -4 | -28 | -9% | ?
CCCc1cc(=O)oc2c3c(cc(OCC(=O)NCc4ccncc4)c12)OC(C)(C)CC3 | 6.5µM* | -7 | 16 | ? | 4% | 21µM*
COc1cccc(-n2ccnc2SCC(=O)Nc2cccc(C)c2C)c1 | 21µM* | -16 | nt | nt | 0% | 16µM*
CCOc1ccc(-c2cn3nc(CC(C)C)sc3n2)cc1 | -18% | -12 | nt | nt | 0% | ?
CC(CNCCCn1ccc(NC(=O)OCc2ccccc2)nc1=O)c1ccccc1 (centres undefined) | 23µM* | -69 | -51* | ? | 1% | ?
Clc1cccc(CN2CCc3c([nH]c4ccccc34)C2)c1Cl | ? | 0 | 0 | -62* | -22% | 23µM*
COc1ccc(CNC(=O)Cc2c(C)c3cc4c(C)coc4c(C)c3oc2=O)cc1OC | ? | 10 | nt | nt | -18% | ?
CC1Sc2ccccc2N(Cc2ccc(OC(F)(F)F)cc2)C1=O (centres undefined) | -24% | -2 | 3 | -12 | -1% | ?
NC(=O)c1cc2ccccc2o/c1=N\NC(=O)c1ccc(F)cc1 | 21µM* | -7 | 1 | -23 | -6% | 8.2µM*
COc1cc2c(OC)cccc2cc1C(=O)O | -4% | -2 | -16 | 2 | 16µM* | -11%
Cc1ccc(NC(=O)CN(C)C(=O)Cc2ccc(Cl)cc2Cl)cc1 | 2% | -12 | -12 | -27 | nt | -24%
CCN(CC)S(=O)(=O)c1ccc(N=Nc2c(C)[nH]n(C(N)=S)c2=O)cc1 | -24% | 9 | -93* | 3 | 1% | -27%
